Activity calls are given as the source filed them. Rule for the calls: active = hit-call score of the fitted dose curve at least 0.9, where 1 is the maximum; inactive = score below 0.9.

Read-out in the first experiment: Intercellular Adhesion Molecule 1 (ICAM1), ICAM1 (gene 3383)
As to the kind of experiment: BSK_KF3CT_ICAM1: BioMAP Diversity Plus: KF3CT Assay for Intercellular Adhesion Molecule 1 (ICAM1) Biomarker Activity (AID 2283067). As to conditions: primary human keratinocytes with fibroblasts; actives raise or lower the signal. The method, boiled down:
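Bidirectional curve fitting against a DMSO baseline was applied to ICAM-1 ELISA signal from primary human skin co-cultures harvested 24 h after treatment, with SRB staining of parallel wells for overt cytotoxicity.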
In the case of `CCCC(=O)OCCC(C)C`, the outcome was inactive.

With `COCC(C)OCC(C)OCC(C)O` (stereo unspecified), the outcome was inactive.

Turning to `CCCCCc1ccc(N)cc1`, the result was inactive.

Regarding `c1ccc2ccccc2c1`, the outcome was inactive.

As to `Cc1cc(F)ccc1-c1cc(N2CC[C@@H](O)[C@H]2CO)ncc1N(C)C(=O)C(C)(C)c1cc(C(F)(F)F)cc(C(F)(F)F)c1`, the AC50 (in general, the midpoint of the concentration-response curve, whichever way the signal moves) was 26.3 µM (active).

For the compound `CC(C)(C)c1cc(/C=C2\SC(N)=NC2=O)cc(C(C)(C)C)c1O`, the result was inactive.

For the compound `Cc1cc2c(cc1C(F)(F)F)N(C(=O)Nc1ccc(Oc3cccnc3C)nc1)CC2`, the outcome was inactive.

Regarding `Oc1ccc2ccccc2c1`, the result was inactive.

With `CC[C@H](NC(=O)c1cc(F)ccc1NS(=O)(=O)c1cccc2cccnc12)c1ccccc1`, the outcome was inactive.

As to `O=C(Nc1ccc(Cl)cc1)Nc1ccc(Cl)c(Cl)c1`, the result was inactive.

With `O=C(O)Cn1c(=O)n(Cc2ccc(Br)cc2F)c(=O)c2ccc(Cl)cc21`, the outcome was inactive.

On to `NC(=O)c1nc(-c2cccc(-c3cc(F)ccc3OCC(F)(F)C(F)(F)F)c2)n[nH]1`, for which the AC50 is 35.2 µM (active).

As to `OC12N=C(c3ccccc3)SC1Cc1cc(Cl)ccc12` (stereo unspecified), the outcome was inactive.

`Cc1ncc(CO)c(CO)c1O`: the outcome was inactive.

Take `CN(C)C(=O)C1(N2CCCCC2)CCN(CC[C@@]2(c3ccc(Cl)c(Cl)c3)CN(C(=O)c3ccccc3)CCO2)CC1`: the AC50 is 35.2 µM (active).

Regarding `CCCCCCCCCC(=O)O`, the outcome was inactive.

In the case of `O=C(O)c1ccccc1C(=O)OCc1ccccc1`, the result was inactive.

Take `OCCO`: the outcome was inactive.

With `CC1(C)NC(=O)N(c2ccc([N+](=O)[O-])c(C(F)(F)F)c2)C1=O`, the result was inactive.

Read-out in the next experiment: Interferon-gamma inducible Protein 10 (IP10), CXCL10 (gene 3627)
The experiment in a line: BSK_KF3CT_IP10: BioMAP Diversity Plus: KF3CT Assay for Interferon-gamma inducible Protein 10 (IP10) Biomarker Activity (AID 2283068). As to conditions: primary human keratinocytes with fibroblasts; actives raise or lower the signal. The gist of the method:
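KF3CT co-culture (keratinocytes + foreskin fibroblasts), 24 h compound, IP-10 by ELISA; bidirectional fit vs DMSO baseline.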
Turning to `Cc1cccc2ccccc12`, the result was inactive.

As to `Clc1ccccc1C(c1ccccc1)(c1ccccc1)n1ccnc1`, the concentration at half-maximal activity (AC50) is 8.61 µM (active).

As for `CCCOC(=O)c1cc(O)c(O)c(O)c1`, the outcome was inactive.

Turning to `COc1ccc2cc(S(=O)(=O)N[C@H](CC(=O)N[C@H](Cc3ccc(CN4[C@H](C)CCC[C@@H]4C)cc3)C(=O)N(C)C(C)C)c3ccc4c(c3)OCO4)ccc2c1`, the AC50 was 29.3 µM (active).

For `O=c1c(-c2ccc(O)cc2)coc2cc(O)cc(O)c12`, the result was inactive.

With `O=C=NCCCCCCN=C=O`, the outcome was inactive.

Take `Cc1c2ccccc2c(C)c2c1ccc1ccccc12`: the outcome was inactive.

Turning to `O=C(O)Cc1cc(I)c(Oc2ccc(O)c(I)c2)c(I)c1`, the AC50 is 26.8 µM (active).

For `CN1C(=O)CC[C@H]1c1cccnc1`, the result was inactive.

Turning to `c1ccc(C[n+]2cccc3ccccc32)cc1`, the outcome was inactive.

`CCCCCCCCOc1ccc(C(=O)c2ccccc2)c(O)c1`: the outcome was inactive.

Take `COCC(C)OCC(C)OCC(C)O` (stereo unspecified): the outcome was inactive.

With `CCCCCc1ccc(N)cc1`, the concentration at half-maximal activity (AC50) is 22 µM (active).

On to `Cc1cc(F)ccc1-c1cc(N2CC[C@@H](O)[C@H]2CO)ncc1N(C)C(=O)C(C)(C)c1cc(C(F)(F)F)cc(C(F)(F)F)c1`, for which the AC50 is 13.2 µM (active).

For the compound `CC[C@H](NC(=O)c1cc(F)ccc1NS(=O)(=O)c1cccc2cccnc12)c1ccccc1`, the result was inactive.

With `O=C(Nc1ccc(Cl)cc1)Nc1ccc(Cl)c(Cl)c1`, the result was inactive.

On to `O=C(O)Cn1c(=O)n(Cc2ccc(Br)cc2F)c(=O)c2ccc(Cl)cc21`, for which the outcome was inactive.

For `OC12N=C(c3ccccc3)SC1Cc1cc(Cl)ccc12` (stereo unspecified), the result was inactive.

Turning to `CN(C)C(=O)C1(N2CCCCC2)CCN(CC[C@@]2(c3ccc(Cl)c(Cl)c3)CN(C(=O)c3ccccc3)CCO2)CC1`, the AC50 is 31.3 µM (active).

Read-out in the next experiment: not listed separately
The experiment in a line: BSK_KF3CT_SRB: Viability Assessment in the BioMAP Diversity Plus: KF3CT Assay (AID 2283069).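 Note: total protein by sulforhodamine B staining as a cytotoxicity measure; read 24 h after compound addition; fitted for both signal gain and loss against DMSO baseline.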 The settings on record: primary human keratinocytes with fibroblasts. The gist of the method:
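Human primary keratinocyte plus foreskin fibroblast co-culture exposed to chemicals for 24 h. Total protein measured by 0.1% sulforhodamine B staining after 10% TCA fixation, read at 560 nm; bidirectional fitting versus DMSO baseline.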
Turning to `C[C@]12CC[C@@H]3c4ccc(O)cc4CC[C@H]3[C@@H]1CC[C@H]2O`, the outcome was inactive.

`O=c1ccc2ccccc2o1`: the result was inactive.

As for `Cc1cccc2ccccc12`, the outcome was inactive.

`Clc1ccccc1C(c1ccccc1)(c1ccccc1)n1ccnc1`: the AC50 is 5.3 µM (active).

`CCCOC(=O)c1cc(O)c(O)c(O)c1`: the result was inactive.

Turning to `COc1ccc2cc(S(=O)(=O)N[C@H](CC(=O)N[C@H](Cc3ccc(CN4[C@H](C)CCC[C@@H]4C)cc3)C(=O)N(C)C(C)C)c3ccc4c(c3)OCO4)ccc2c1`, the half-maximal activity concentration (AC50) was 31.7 µM (active).

Regarding `CN(C)c1ccc(C(=C2C=CC(=[N+](C)C)C=C2)c2ccc(N(C)C)cc2)cc1`, the concentration at half-maximal activity (AC50) is 5.24 µM (active).

In the case of `O=c1c(-c2ccc(O)cc2)coc2cc(O)cc(O)c12`, the outcome was inactive.

Take `O=C=NCCCCCCN=C=O`: the outcome was inactive.

As to `O=C1c2ccccc2C(=O)N1CCc1noc(-c2ccc(CN3CCCCCC3)s2)n1`, the outcome was inactive.

As to `Cc1c2ccccc2c(C)c2c1ccc1ccccc12`, the outcome was inactive.

Regarding `O=C(O)Cc1cc(I)c(Oc2ccc(O)c(I)c2)c(I)c1`, the AC50 is 25.5 µM (active).

As to `CN1C(=O)CC[C@H]1c1cccnc1`, the outcome was inactive.

Take `O=C(OCCCCCCOC(=O)c1ccccc1)c1ccccc1`: the outcome was inactive.

Consider `CCN(CC)C(=O)c1cc(S(=O)(=O)Cc2ccccc2)c(N2CCC(c3ccccc3)CC2)cc1N(CC)CCN(C)C`, for which the half-maximal activity concentration (AC50) is 28 µM (active).

For the compound `c1ccc2n[nH]nc2c1`, the outcome was inactive.

Take `c1ccc(C[n+]2cccc3ccccc32)cc1`: the outcome was inactive.

For the compound `CC(=O)N1CCN(c2ccc(OC[C@H]3CO[C@](Cn4ccnc4)(c4ccc(Cl)cc4Cl)O3)cc2)CC1`, the concentration at half-maximal activity (AC50) was 26.6 µM (active).

As to `CCCCCCCCOc1ccc(C(=O)c2ccccc2)c(O)c1`, the outcome was inactive.

With `CCCC(=O)OCCC(C)C`, the outcome was inactive.

`COCC(C)OCC(C)OCC(C)O` (stereo unspecified): the result was inactive.

Consider `CCCCCc1ccc(N)cc1`, for which the half-maximal activity concentration (AC50) is 24.4 µM (active).

For `c1ccc2ccccc2c1`, the outcome was inactive.

With `Cc1cc(F)ccc1-c1cc(N2CC[C@@H](O)[C@H]2CO)ncc1N(C)C(=O)C(C)(C)c1cc(C(F)(F)F)cc(C(F)(F)F)c1`, the AC50 is 13.5 µM (active).

Take `CC(C)(C)c1cc(/C=C2\SC(N)=NC2=O)cc(C(C)(C)C)c1O`: the AC50 was 7.93 µM (active).

As to `Cc1cc2c(cc1C(F)(F)F)N(C(=O)Nc1ccc(Oc3cccnc3C)nc1)CC2`, the AC50 is 26.4 µM (active).

Turning to `Oc1ccc2ccccc2c1`, the result was inactive.

In the case of `CC[C@H](NC(=O)c1cc(F)ccc1NS(=O)(=O)c1cccc2cccnc12)c1ccccc1`, the outcome was inactive.

For `O=C(Nc1ccc(Cl)cc1)Nc1ccc(Cl)c(Cl)c1`, the outcome was inactive.

For `O=C(O)Cn1c(=O)n(Cc2ccc(Br)cc2F)c(=O)c2ccc(Cl)cc21`, the result was inactive.

Consider `NC(=O)c1nc(-c2cccc(-c3cc(F)ccc3OCC(F)(F)C(F)(F)F)c2)n[nH]1`, for which the AC50 is 37 µM (active).

Take `OC12N=C(c3ccccc3)SC1Cc1cc(Cl)ccc12` (stereo unspecified): the result was inactive.

Consider `Cc1ncc(CO)c(CO)c1O`, for which the outcome was inactive.

As to `CN(C)C(=O)C1(N2CCCCC2)CCN(CC[C@@]2(c3ccc(Cl)c(Cl)c3)CN(C(=O)c3ccccc3)CCO2)CC1`, the concentration at half-maximal activity (AC50) was 28.4 µM (active).

As for `CCCCCCCCCC(=O)O`, the result was inactive.

On to `O=C(O)c1ccccc1C(=O)OCc1ccccc1`, for which the result was inactive.

In the case of `OCCO`, the result was inactive.

Take `CC1(C)NC(=O)N(c2ccc([N+](=O)[O-])c(C(F)(F)F)c2)C1=O`: the outcome was inactive.

For the origin of these results see PubChem BioAssay (EPA / NIEHS).
